Hits are enriched below; roughly 3.8% of the tested compounds scored in any of these assays.
IDH1 R132H inh: inhibitors of human mutant IDH1 R132H; O75874; IDH1-R132H enzyme, NADPH consumption, diaphorase/resazurin fluorescence; Potency, µM (highest dose often 76.6 µM), inactives show top-dose activity change, negative = inhibition, usual class: inhibitors; actives 0.093% (n = 390,000); AID 602179; also: potency is read from the fitted curve at half-maximal effect; % is scaled to controls: 0 for no effect and ±100 for the full control effect; nearly all actives have a fitted effect of over 65% in size
Target sequence (O75874 whole entry R132H, stated change not applied): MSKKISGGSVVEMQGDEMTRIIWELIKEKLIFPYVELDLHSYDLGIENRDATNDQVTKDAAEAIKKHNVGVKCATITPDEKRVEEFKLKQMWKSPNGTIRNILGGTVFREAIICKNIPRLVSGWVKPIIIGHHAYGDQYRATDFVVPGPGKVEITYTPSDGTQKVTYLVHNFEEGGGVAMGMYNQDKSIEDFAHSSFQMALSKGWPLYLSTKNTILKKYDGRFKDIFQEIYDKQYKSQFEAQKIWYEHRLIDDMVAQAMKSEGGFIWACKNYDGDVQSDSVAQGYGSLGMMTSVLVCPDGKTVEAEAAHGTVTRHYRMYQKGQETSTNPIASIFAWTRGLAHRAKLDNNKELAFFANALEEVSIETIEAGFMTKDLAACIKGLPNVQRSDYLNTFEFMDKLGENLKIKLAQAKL
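IDH1-R132H (0.5 ug/mL dispensed) in pH 7.5 Tris buffer was preincubated 30 min with compound, then given a substrate mix of 0.016 mM NADPH and 2 mM alpha-KG for 80 min at room temperature; remaining NADPH was read by diaphorase/resazurin fluorescence.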
Nrf2 inh: blocks Nrf2 signaling; A549 ARE-Fluc reporter, luciferase luminescence, 18-24 h; actives 2.1% (n = 360,000); Potency, µM (series often up to 46 µM), inactives show at the highest dose activity change, negative = inhibition, actives largely listed as inhibitors; also: potency is read from the fitted curve at half-maximal effect; % is scaled to controls: 0 for no effect and ±100 for the full control effect; nearly all actives have a fitted effect of over 60% in size
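Cells were seeded and rested 2 h, then exposed to compounds for 18-24 h. CellTiter-Fluor was read first as a viability measure. BugLite was added 15 min before the final luminescent read of ARE-luciferase activity in A549 cells.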
A549 viability: kills or reduces viability of A549 cells in Nrf2 counter-screen | AID 504648 | A549 ARE-Fluc cells, CellTiter-Fluor viability, 18-24 h | Potency, µM (titrated, usually from 46 µM), inactives show at the highest dose activity change, negative = cytotoxicity, most hits filed as inhibitors | actives 0.16% (n = 390,000); also: potency is read from the fitted curve at half-maximal effect; % is scaled to controls: 0 for no effect and ±100 for the full control effect
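A549 ARE_Fluc cells in 5% FBS OPTI-MEM were exposed to compounds in concentration-response for 18-24 h at 37 deg C. Viability was read by CellTiter-Fluor fluorescence (Ex 405/Em 525) after 30 min, before the luciferase read.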
ELG1 repair inh: blocks ELG1-dependent DNA repair in HEK293T cells; actives 2.3% (n = 330,000); Potency, µM (series often up to 46.1 µM), for the others: at the highest dose activity change, negative = inhibition, usual class: inhibitors; HEK293T ELG1-luciferase reporter, luminescence, 16 h; DNA damage induced by 5-fluorouridine; also: potency is read from the fitted curve at half-maximal effect; % is scaled to controls: 0 for no effect and ±100 for the full control effect; nearly all actives have a fitted effect of over 55% in size
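5-Fluorouridine DNA damage + compound/DMSO, 2,000 cells/well, 16 h, 37 °C/5% CO2. ONE-Glo, 30 min RT, luminescence. Readout = decrease in reporter signal.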
Nrf2 activator: activates Nrf2 signaling | AREc32 ARE-luciferase reporter (MCF7-derived line), luminescence, 24 h | Potency, µM (doses to about 46.1 µM), without a hit: top-dose activation, hits mostly activators | actives 0.31% (n = 410,000) | AID 624171; also: potency is read from the fitted curve at half-maximal effect; % of control where 0% means no effect; nearly all actives have a fitted effect of over 65% in size
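Nrf2 activation is followed as ARE-luciferase induction in the AREc32 line after one day of compound treatment; luminescence is read with Steady-Glo.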
Resorufin autofl: interferes with resorufin fluorescence in IDH1 counter-screen; shares compounds with IDH1 R132H inh; Resorufin detection reagent fluorescence interference, cell-free; inhibition of signal, % at 51.2 µM; 750 tested, under 10 active; AID 623980;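 also: 0% = wells with normal resorufin and full inhibition = wells lacking resorufin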
IDH1 WT: inhibits human wild-type IDH1, mutant selectivity check; Potency, µM (series often up to 115 µM), for the others: at the highest dose activity change, negative = inhibition, most hits filed as inhibitors; shares compounds with IDH1 R132H inh; AID 623995; WT IDH1 enzyme, NADPH diaphorase/resazurin fluorescence; actives 9% (n = 750);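 also: potency is read from the fitted curve at half-maximal effect; 0% = full WT IDH1 enzyme control and full inhibition = no enzyme wells; nearly all actives have a fitted effect of over 55% in size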
Target sequence (O75874 whole entry, looked up): as the sequence (O75874 whole entry R132H, stated change not applied) above, with H132R counted along it
IDH1 R132H conf: mutant IDH1 (human) inhibition, confirmed; shares compounds with IDH1 R132H inh; IDH1 R132H enzyme, NADPH diaphorase/resazurin fluorescence; Potency, µM (highest dose often 76.6 µM), for the others: at the top dose activity change, negative = inhibition, most hits filed as inhibitors; actives 83% (n = 750); also: potency is read from the fitted curve at half-maximal effect; nearly all actives have a fitted effect of over 50% in size
* marks the source's active call; other numbers are inactive results; [ ] = another dose, or the depositor's remark. Calls follow the shape of the dose curve; as a rule, active = well fitted curve in the direction sought with a large enough effect; inconclusive = small, poorly fitted or top-dose-only effect, or another doubt; inactive = no such curve, though single readings can be large; an effect the other way counts as inactive or inconclusive.

How did O=C(O)c1[nH]c2ccccc2c1C(c1cc(Br)ccc1O)c1c(C(=O)O)[nH]c2ccccc12 do in these assays?
IDH1 R132H inh: 41µM*; Nrf2 inh: -4%; A549 viability: 0%; ELG1 repair inh: 8%; Nrf2 activator: 0%; Resorufin autofl: 11; IDH1 WT: 71µM*; IDH1 R132H conf: 25µM*

What do the screens show for `Cn1c(=O)c2c(ncn2CC(=O)N/N=C/C(Br)=C/c2ccccc2)n(C)c1=O`?
IDH1 R132H inh: -5%; Nrf2 inh: 7%; A549 viability: -5%; ELG1 repair inh: 6%; Nrf2 activator: inconclusive

How did O=c1[nH]c(C2CCN(S(=O)(=O)c3ccc(C(F)(F)F)cc3)CC2)nc2c1nnn2Cc1cccc(F)c1 do in these assays?
IDH1 R132H inh: 8%; Nrf2 inh: inconclusive; A549 viability: -15%; ELG1 repair inh: inconclusive; Nrf2 activator: 0%

What do the screens show for `Cc1onc(-c2ccccc2Cl)c1C(=O)NCc1nnnn1-c1ccc(F)c(F)c1`?
IDH1 R132H inh: -7%; Nrf2 activator: -1%

Results for CCn1nc([N+](=O)[O-])c(C(C#N)c2nc3ccccc3n2C)c(Cl)c1=O (stereo not drawn) ?
IDH1 R132H inh: 4%; Nrf2 inh: 0%; A549 viability: -10%; ELG1 repair inh: 0%; Nrf2 activator: inconclusive

Results for O=C(CSc1nnc(-c2ccc(F)cc2)o1)Nc1ccc(S(=O)(=O)N2CCCC2)cc1 ?
IDH1 R132H inh: 5%; Nrf2 inh: 13%; A549 viability: 14%; ELG1 repair inh: 26%; Nrf2 activator: -1%

How did O=C(N/N=C\c1cn[nH]c1-c1ccccc1)c1ccc([N+](=O)[O-])cc1 do in these assays?
IDH1 R132H inh: 6%; Nrf2 inh: 18%; A549 viability: -1%; ELG1 repair inh: -16%; Nrf2 activator: 0%

What do the screens show for `CCN1CCc2c(sc(NC(=S)NC(=O)c3cccc(F)c3)c2C(N)=O)C1`?
Nrf2 inh: inconclusive; A549 viability: -7%

Results for COc1ccc(NC(=O)N2C[C@H]3CON(C)[C@H]3C[C@H]2c2ccc(N3CCCCC3)cc2)cc1 ?
Nrf2 activator: -1%

What do the screens show for `O=C1c2[nH]nc(-c3ccc(Br)cc3)c2C(c2cccc(O)c2)N1c1ccc(Cl)cc1` (stereo not drawn)?
IDH1 R132H inh: 40µM*; Nrf2 inh: inconclusive; A549 viability: -24%; Nrf2 activator: -4%; Resorufin autofl: -6; IDH1 WT: 1%; IDH1 R132H conf: 20µM*

What do the screens show for `CN(C1CCCCC1)S(=O)(=O)c1ccc(NC(=O)CCC(=O)O)cc1`?
IDH1 R132H inh: -1%; A549 viability: -5%; ELG1 repair inh: -5%; Nrf2 activator: 0%

How did O=C(O)c1ccc(NC2=C(Cl)C(=O)c3ccccc3C2=O)cc1 do in these assays?
IDH1 R132H inh: -8%; Nrf2 inh: 1%; A549 viability: -11%; ELG1 repair inh: inconclusive; Nrf2 activator: 10%

What do the screens show for `COc1cc(CNc2ncnc3ccc(-c4c(C)noc4C)cc23)cc(OC)c1OC`?
Nrf2 inh: -15%; A549 viability: 2%

Results for COc1ccc(C2=Nn3c(nnc3-c3ccccc3OC)SC2)cc1OCC1CC1 ?
Nrf2 inh: inconclusive; A549 viability: -1%; ELG1 repair inh: inconclusive; Nrf2 activator: -1%; Resorufin autofl: -2; IDH1 WT: -1%; IDH1 R132H conf: 45µM*

What do the screens show for `Cc1ccc(C)c(S(=O)(=O)c2nnn3c2nc(Nc2ccc(F)c(Cl)c2)c2sccc23)c1`?
IDH1 R132H inh: inconclusive; Nrf2 inh: inconclusive; A549 viability: inconclusive; Nrf2 activator: 1%; Resorufin autofl: 4; IDH1 WT: -3%; IDH1 R132H conf: inconclusive

What do the screens show for `Cc1c(NC(=O)C(C)OC(=O)c2cc(Cl)ccc2O)c(=O)n(-c2ccccc2)n1C` (stereo not drawn)?
IDH1 R132H inh: 3%; Nrf2 inh: 10%; A549 viability: -2%; ELG1 repair inh: 2%; Nrf2 activator: 0%

Results for COc1ccc(OC)c(NC(=O)CN2CCC(NC(=O)c3ccccc3C)CC2)c1 ?
IDH1 R132H inh: -9%; Nrf2 inh: -25%; A549 viability: 10%; ELG1 repair inh: inconclusive; Nrf2 activator: 1%

What do the screens show for `CCC(C)(C)NC(=O)C(c1ccc(C)o1)N(Cc1cccs1)C(=O)Cn1nnc2ccccc21` (stereo not drawn)?
IDH1 R132H inh: inconclusive; Nrf2 inh: -10%; A549 viability: -14%; ELG1 repair inh: -10%; Nrf2 activator: 0%; Resorufin autofl: -4; IDH1 WT: -5%; IDH1 R132H conf: 22µM*

Results for Cc1cc(-c2ccc(C)c(S(=O)(=O)Nc3ccccc3C(F)(F)F)c2)on1 ?
IDH1 R132H inh: -2%; Nrf2 inh: inconclusive; A549 viability: -13%; Nrf2 activator: 0%

What do the screens show for `COc1cc2cnc(-c3ccccc3)c(-c3ccc(C(F)(F)F)cc3)c2cc1OC`?
IDH1 R132H inh: inconclusive; Nrf2 inh: inconclusive; A549 viability: inconclusive; ELG1 repair inh: inconclusive; Nrf2 activator: 4%; Resorufin autofl: -3; IDH1 WT: -1%; IDH1 R132H conf: 16µM*

Source: PubChem BioAssay (National Center for Advancing Translational Sciences (NCATS))
